# Laboratory results taken from PubChem BioAssay (EPA / NIEHS).
# Inconclusive results are not listed. The source made the active and inactive calls. How the source made its calls: active means hit-call score of the fitted dose curve at least 0.9, where 1 is the maximum; inconclusive means response in the unintended direction; inactive means score below 0.9.
# Read-out: ABC Transporter (ABCB1), ABCB1 (gene 5243)
# Assay: CLD_ABCB1_6hr: CellzDirect (CLD) Gene Expression Assay for ABC Transporter (ABCB1) at 6 hours (AID 2283659);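 further: hits raise ABCB1 transcript above the DMSO vehicle baseline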
# Procedure: CLD_6hr is a cell-based, multiplexed-readout assay that uses hepatocyte, a human liver primary cell, with measurements taken at 6 hours after chemical dosing in a 96-well plate.CLD_ABCB1_6hr is one of 16 assay component(s) measured or calculated from the CLD_6hr assay. It is designed to make measurements of mRNA induction, a form of inducible reporter, as detected with chemiluminescence signals by Quantitative Nuclease Protection Assay (qNPA) technology.Data from the assay component CLD_ABCB1_6hr was analyzed at the endpoint, CLD_ABCB1_6hr, in the positive analysis fitting direction relative to DMSO as the negative control and baseline of activity. Using a type of inducible reporter, gain-of-signal activity can be used to understand changes in the reporter gene as they relate to the gene ABCB1. Furthermore, this assay endpoint can be referred to as a primary readout. To generalize the intended target to other relatable targets, this assay endpoint is annotated to the transporter intended target family, where subfamily is ABC transporter.
# Human hepatocyte cultures were treated daily for two consecutive days with fresh dosing solutions containing appropriate concentrations of the 320 ToxCast chemicals (chemical identities were blinded to CellzDirect and other ToxCast collaborators), vehicle control (0.2% DMSO), and positive control inducers as summarized in Table 1. Due to the large number of treatment groups and chemicals examined, the ToxCast chemicals were divided into two groups (spanning two independent cultures of hepatocytes from separate donor preparations (Hu778: ToxCast plates 1 and 2; Hu776: ToxCast plates 3 and 4). Each preparation of human hepatocyte cultures was treated with respective vehicle control, medium only control, set of six positive controls/reference chemicals for the five hepatic receptor pathways, and a subset of eight of the ToxCast chemicals (indoxacarb, pyrithiobac-sodium, norflurazon, cyhalofop-butyl, methomyl, thiram, acetochlor, and propiconazole). These replicate data, coupled with internal replicates designed within the blinded ToxCast chemical library, provided additional data to evaluate interindividual differences between hepatocyte preparations and their potential impact on chemical profiles.Cell morphology and integrity were evaluated using phase-contrast microscopy as an indicator of hepatocyte cell health (Tyson & Green, 1987). Cultures for each treatment group (i.e., media, vehicle [0.2% DMSO], positive control inducers [multiple concentrations], and the ToxCast chemicals [multiple concentrations]) were observed and cell morphology was assessed relative to vehicle control cultures at each harvest time point (0, 6, 24, or 48 h). […] Images were evaluated at the conclusion of the study to assess changes in cell integrity and account for the effects of chemical exposure on uncharacteristic changes in concentration-dependent gene expression profiles. The results from these determinations of apparent cytotoxicity were annotated (yes/no) alongside the corresponding qNPA data for reference.At the conclusion of each treatment period, hepatocyte cultures (96-well) were washed with 1 volume of HBSS, lysed by addition of 25 ul ArrayPlate lysis buffer (HTG, Tucson, AZ), and 70 ul/well of Denaturation Oil, denatured by incubation at 95C for 10 min, and frozen at approximately -70C until analysis by nuclease protection assay (qNPA) (Roberts et al., 2007). For qNPA analysis, cell lysates were thawed at 50C for approximately 30 min, qNPA probes were added, and samples were incubated at 95C for 10 min to begin the detection process by denaturing the target RNA, dissociating the duplexes and secondary structure hybridization. At the conclusion of the hybridization period, S1 nuclease reagent was added to each sample to digest all nonprotected nucleotides at 50C for 60-90 min. […]
row,SMILES,outcome
1,CCOC1Oc2ccc(OS(C)(=O)=O)cc2C1(C)C (stereo not given),inactive
2,O=C(NC(=O)c1c(F)cccc1F)Nc1ccc(OC(F)(F)C(F)OC(F)(F)F)c(Cl)c1 (stereo not given),inactive
3,ClC1C(Cl)C(Cl)C(Cl)C(Cl)C1Cl (stereo not given),inactive
4,CCCN(CCOc1c(Cl)cc(Cl)cc1Cl)C(=O)n1ccnc1,inactive
5,O=C1c2ccccc2C(=O)N1SC(Cl)(Cl)Cl,inactive
6,CC(C)(C)C(O)/C(=C\c1ccc(Cl)cc1Cl)n1cncn1 (stereo not given),inactive
7,O=[N+]([O-])c1c(Cl)c(Cl)c(Cl)c(Cl)c1Cl,inactive
8,CCc1ccc(C(=O)NN(C(=O)c2cc(C)cc(C)c2)C(C)(C)C)cc1,inactive
9,COP(=O)(OC)OC=C(Cl)Cl,inactive
10,C#CCN1C(=O)COc2cc(F)c(N3C(=O)C4=C(CCCC4)C3=O)cc21,inactive
11,CC[C@H](C)[C@H]1O[C@]2(C=C[C@@H]1C)C[C@@H]1C[C@@H](C/C=C(\C)[C@@H](O[C@H]3C[C@H](OC)[C@@H](O[C@H]4C[C@H](OC)[C@@H](O)[C@H](C)O4)[C@H](C)O3)[C@@H](C)/C=C/C=C3\CO[C@@H]4[C@H](O)C(C)=C[C@@H](C(=O)O1)[C@]34O)O2 (tested in a mixture with another compound),inactive
12,N#CN,inactive
13,CCC(C)(NC(=O)c1cc(Cl)c(C)c(Cl)c1)C(=O)CCl (stereo not given),inactive
14,CC(C)N(C(=O)COc1nnc(C(F)(F)F)s1)c1ccc(F)cc1,inactive
15,CCOCN(C(=O)CCl)c1c(C)cccc1CC,inactive
16,O=C(O)COc1ccc(Cl)cc1Cl,inactive
17,CNC(=O)/C=C(\C)OP(=O)(OC)OC,inactive
18,O=[N+]([O-])/N=C1\NCCN1Cc1ccc(Cl)nc1,inactive
19,CCCN(CCC)c1c([N+](=O)[O-])cc(C(F)(F)F)cc1[N+](=O)[O-],inactive
20,CCC(C)Nc1c([N+](=O)[O-])cc(C(C)(C)C)cc1[N+](=O)[O-] (stereo not given),inactive

row,SMILES,outcome
1,OCCOc1ccccc1,inactive
2,CCS(=O)(=O)c1cccnc1S(=O)(=O)NC(=O)Nc1nc(OC)cc(OC)n1,inactive
3,Oc1ccc(Cl)cc1Cc1ccccc1,inactive
4,COC(=O)c1ccccc1CS(=O)(=O)NC(=O)Nc1nc(OC)cc(OC)n1,inactive
5,Oc1cc(Cl)ccc1Oc1ccc(Cl)cc1Cl,inactive
6,C[C@H]1[C@H](c2ccc(Cl)cc2)SC(=O)N1C(=O)NC1CCCCC1,inactive
7,CCN(CC)C(=O)SCc1ccc(Cl)cc1,inactive
8,CCC(C)(C)C(=O)OC1=C(c2ccc(Cl)cc2Cl)C(=O)OC12CCCCC2,inactive
9,CC(C)OC(=O)Nc1cccc(Cl)c1,inactive
10,CC(C)(C)C(O)C(Oc1ccc(Cl)cc1)n1cncn1 (stereo not given),inactive
11,COC(=O)c1ccccc1S(=O)(=O)NC(=O)Nc1nc(C)nc(OC)n1,inactive
12,CC1(C)C(C=C(Cl)Cl)C1C(=O)OC(C#N)c1ccc(F)c(Oc2ccccc2)c1 (stereo not given),inactive
13,O=C(O)CCCOc1ccc(Cl)cc1Cl,inactive
14,CNC(=O)Oc1ccccc1OC(C)C,inactive
15,CN1CSC(=S)N(C)C1,inactive
16,CCOc1nc(NC)nc(NC(=O)NS(=O)(=O)c2ccccc2C(=O)OC)n1,inactive
17,Cc1[nH]c(=O)n(C(C)(C)C)c(=O)c1Cl,inactive
18,COc1cc(OC)nc(NC(=O)NS(=O)(=O)c2cc(NC=O)ccc2C(=O)N(C)C)n1,inactive
19,COP(=S)(OC)Oc1ccc([N+](=O)[O-])cc1,inactive
20,O=S1OCC2C(CO1)C1(Cl)C(Cl)=C(Cl)C2(Cl)C1(Cl)Cl (stereo not given),inactive
